The record followed here is PubChem BioAssay (NCI).

Common to all, as to assay: NCI-60 one-dose screen, 48 h (100 = growth as untreated, 0 = no growth, -100 = all killed)
What all share (conditions): 10 µM

The subject of experiment [1] is HCT-15 colon.
The subject of experiment [2] is HT29 colon.
Experiment [3] relates to SNB-75 CNS.
The subject of experiment [4] is SNB-19 CNS.
In experiment [5] the test system is U251 CNS.
For experiment [6], the system named is PC-3 prostate.
Experiment [7] deals with SK-MEL-5 melanoma.
The test system of experiment [8] is UACC-62 melanoma.
The test system of experiment [9] is LOX IMVI melanoma.
For experiment [10], the system named is SK-MEL-28 melanoma.
For experiment [11], the system named is SK-MEL-2 melanoma.
The subject of experiment [12] is EKVX NSCLC.
Experiment [13] relates to SN12C renal.
For experiment [14], the system named is UO-31 renal.
Experiment [15] deals with TK-10 renal.
Experiment [16] concerns ACHN renal.
Experiment [17] concerns CAKI-1 renal.
The subject of experiment [18] is A498 renal.
In experiment [19] the test system is CCRF-CEM leukemia.
Experiment [20] has as its system MOLT-4 leukemia.

About 83,000 compounds went through this panel and 20% of them were active in at least one assay; those are over-represented in the sample as a whole.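 Percent growth is the endpoint: 0 to 100 indicates growth inhibition (40 means 60% inhibition), 0 means no net growth, and negative values indicate cell death.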 A number with no mark means an inactive call. Calls of active or inactive are those of the source. Rule for the calls: active = growth percent below 10; inactive = the rest.

On to `COc1cccc(-c2ccnc(/N=C(\N)Nc3ccc(S(=O)(=O)Nc4nc(C)cc(C)n4)cc3)n2)c1`, for which the growth was 104% in experiment [1]; 106% in experiment [2]; 77.5% in experiment [3]; 101% in [4]; 101% in experiment [5]; 91.2% in experiment [6]. The growth in [7] is 99.6%; in experiment [8], 102%; in experiment [9], 85.8%; in experiment [10], 112%; in [11], 100%; in experiment [12], 92.7%. Further, the growth in experiment [13] is 100%; in experiment [14], 64.1%; in experiment [15], 111%; in [16], 97.3%; in experiment [17], 80.4%; in [18], 114%. Also, the growth in [19] is 98.5%; in experiment [20], 101%.

Take `O=S(=O)(Nc1ncccn1)c1ccc(-n2c(-c3ccccc3)nc(-c3ccccc3)c2-c2ccccc2)cc1`: the growth in experiment [1] is 80.7%; in [2] it was 105%; in [3] it was 77.2%; in experiment [4], 82.3%; in experiment [5], 81.5%; in [6] it was 67.8%. Besides, the growth is 76.1% in experiment [7]; 83.7% in experiment [8]; 85.7% in [9]; 105% in [10]; 106% in [11]; 76.9% in [12]. Further, the growth in experiment [13] was 92.4%; in [14], 62.2%; in experiment [15] it was 94.6%; in [16], 97.3%; in experiment [17], 84.2%; in experiment [18] it was 81.9%. Further, the growth in experiment [19] is 75.7%; in experiment [20], 92.1%.

With `O=C1N/C(=N\c2nccs2)S/C1=C\c1cccs1`, the growth in [1] was 17.4%; in [2] it was 39.6%; in experiment [3], 69.6%; in [4], 30.6%; in [5], 29.5%; in [6], 41.3%. In addition, the growth in [7] was -76.9% (active); in [8], -18.9% (active); in experiment [9], 8.62% (active); in [10], 14.6%; in experiment [11], 40.7%; in experiment [12], 19%. For the same molecule, the growth in experiment [13] is 45.8%; in [14], 20.8%; in experiment [15], 55.2%; in [16], 17.1%; in experiment [17], 20.2%; in experiment [18] it was 73.2%. The growth is 19.1% in experiment [19] and 17% in [20].

`CC(C)c1ccc(C(=O)Nc2sc3c(c2C(N)=O)CCC(=O)C3=O)cc1`: the growth in [1] was 71.5%; in experiment [2] it was 110%; in experiment [3] it was 98.2%; in experiment [4], 97.4%; in experiment [5], 92.6%; in experiment [6] it was 82.8%. Besides, the growth in experiment [7] is 99.1%; in [8], 94.3%; in [9], 82.7%; in experiment [10], 110%; in [11], 98.8%; in [12] it was 87.9%. Also, the growth was 94.7% in experiment [13]; 59.7% in [14]; 125% in experiment [15]; 93.6% in experiment [16]; 91.9% in experiment [17]; 130% in experiment [18]. For the same molecule, the growth in experiment [19] was 86.4%; in experiment [20], 72.4%.

For `O=C(c1ccc(Cl)cc1)C1[C@H](c2ccccc2Br)[C@@H](c2ccccc2)NC12C(=O)Nc1ccc(Br)cc12` (stereo not given in full), the growth was 9.81% (active) in experiment [1]; -36% (active) in [2]; 31.9% in experiment [3]; 36.2% in experiment [4]; -29.1% (active) in [5]; 6.63% (active) in experiment [6]. Further, the growth is 14.4% in experiment [7]; 19.6% in experiment [8]; -100% (active) in experiment [9]; 43.8% in [10]; -51% (active) in experiment [11]; 14.7% in experiment [12]. Moreover, the growth in [13] was -63.5% (active); in experiment [14], 13.5%; in experiment [15], 23.9%; in [16] it was 11.9%; in [17], 8.82% (active); in experiment [18] it was 74.5%. The growth in experiment [19] was 5.86% (active); in [20], -9.97% (active).

On to `Cc1ccn2c(C(=O)c3ccccc3)cc(-c3cc(-c4ccc(N(C)C)cc4)c(C#N)c(N)n3)c2c1`, for which the growth in experiment [1] is 73.1%; in [2], 63.1%; in [3], 78.4%; in experiment [4], 60.9%; in experiment [5] it was 31.9%; in experiment [6], 78.1%. Moreover, the growth in experiment [7] was 58.1%; in experiment [8], 64.6%; in [9], 21.8%; in [10], 74.3%; in experiment [11], 80.9%; in experiment [12], 88.6%. For the same molecule, the growth is 61.9% in [13]; 65.4% in experiment [14]; 85.7% in experiment [15]; 31.2% in [16]; 52.7% in experiment [17]; 111% in experiment [18]. Moreover, the growth in [19] was 96.5%; in experiment [20] it was 82.9%.

`O=C1NC(=NC2CCCCCC2)N/C1=C\c1ccc2ncoc2c1`: the growth in experiment [1] was 13%; in experiment [2] it was 56.1%; in experiment [3], 14.7%; in experiment [4], 29.7%; in experiment [5], 32.7%; in experiment [6] it was 53.8%. In addition, the growth in experiment [7] was 21.1%; in experiment [8], 19.3%; in [9], 22.2%; in [10], 27.5%; in [11] it was 22.9%; in experiment [12], 38.8%. Also, the growth is 21.1% in [13]; 4.42% (active) in experiment [14]; 43.8% in experiment [15]; 9.91% (active) in experiment [16]; 10% in experiment [17]; -9.1% (active) in [18]. Besides, the growth is 18% in experiment [19] and 38.2% in [20].

Turning to `O=c1c2ccccc2nc(COc2ccccc2)n1/N=C/c1ccc(N2CCCC2)cc1`, the growth is 82.8% in experiment [1]; 79.9% in experiment [2]; 108% in experiment [3]; 89.5% in experiment [4]; 105% in experiment [5]; 80.3% in experiment [6]. The growth in experiment [7] was 62.4%; in [8] it was 61.6%; in [9], 86.6%; in [10], 100%; in experiment [11] it was 104%; in [12] it was 88%. Moreover, the growth in [13] was 88.7%; in [14] it was 69.8%; in experiment [15] it was 99.5%; in experiment [16], 92.3%; in experiment [17] it was 91.5%; in [18] it was 109%. The growth is 78.2% in [19] and 78.1% in [20].
